This note sets out measurements from PubChem BioAssay (NCI).

SMILES strings stand for the structures. About 83,000 compounds went through this panel and 20% of them were active in at least one assay; those are over-represented in the sample as a whole.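 The endpoint reported here, percent growth, reads 100 for growth as untreated, 0 for no net growth and -100 for all cells dead.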 Unmarked numbers belong to inactive results. Activity calls are given as the source filed them. The calls were made as follows: active = growth percent below 10; inactive = the rest.

Test systems include K-562 leukemia; MALME-3M melanoma; MDA-MB-231 breast; RXF 393 renal; SF-268 CNS; SF-295 CNS; SF-539 CNS; UACC-257 melanoma; M14 melanoma; HCT-15 colon; HT29 colon; SNB-75 CNS; SNB-19 CNS; U251 CNS; SK-MEL-5 melanoma; UACC-62 melanoma; LOX IMVI melanoma; SK-MEL-28 melanoma; SK-MEL-2 melanoma.
Common to all, as to assay: NCI-60 one-dose screen, 48 h (100 = growth as untreated, 0 = no growth, -100 = all killed)
Details in all cases: 10 µM unless noted

On to `CCCCSc1cc(C)nc(N)n1`, for which the growth was 94.8% in the experiment on K-562 leukemia; 96.4% in the experiment on MALME-3M melanoma; 104% in the experiment with MDA-MB-231 breast; 105% with RXF 393 renal; 98.8% in the experiment with SF-268 CNS; 102% in the experiment on SF-295 CNS. The growth in the experiment on SF-539 CNS was 95.7%; in the experiment on UACC-257 melanoma, 109%; in the experiment with M14 melanoma, 99.2%; with HCT-15 colon, 91.1%; with HT29 colon, 103%; in the experiment on SNB-75 CNS it was 81%. For the same compound, the growth is 99.4% in the experiment on SNB-19 CNS; 93.8% with U251 CNS; 101% with SK-MEL-5 melanoma; 93.9% in the experiment on UACC-62 melanoma; 92% with LOX IMVI melanoma; 113% in the experiment with SK-MEL-28 melanoma. Besides, in the experiment with SK-MEL-2 melanoma, the growth was 93.4%.
Consider `Cc1nc2c(O)cccc2cc1CO`, for which the growth is 82.8% with K-562 leukemia; 178% in the experiment on MALME-3M melanoma; 110% in the experiment on MDA-MB-231 breast; 136% with RXF 393 renal; 99.8% in the experiment on SF-268 CNS; 106% with SF-295 CNS. The growth in the experiment on SF-539 CNS was 93.5%; with UACC-257 melanoma, 116%; in the experiment on M14 melanoma, 110%; in the experiment with HCT-15 colon, 109%; in the experiment with HT29 colon it was 99.8%; in the experiment on SNB-75 CNS, 78.2%. Besides, the growth with SNB-19 CNS was 104%; in the experiment with U251 CNS, 109%; with SK-MEL-5 melanoma, 98.5%; in the experiment with UACC-62 melanoma, 94.6%; in the experiment with LOX IMVI melanoma, 106%; in the experiment with SK-MEL-28 melanoma, 139%. For the same compound, the growth in the experiment on SK-MEL-2 melanoma was 122%.
As to `CCCc1cc(=O)n2c(C(=O)Nc3ccccc3OC)c(C(=O)Nc3ccc(F)cc3)sc2n1`, the growth with K-562 leukemia was 3.51% [30 µM] (active); with MALME-3M melanoma it was 64.1% [30 µM]; with MDA-MB-231 breast it was 58.3% [30 µM]; in the experiment with RXF 393 renal, -19.5% [30 µM] (active); with SF-268 CNS, -16.3% [30 µM] (active); in the experiment with SF-295 CNS it was -18.7% [30 µM] (active). For the same compound, the growth was -47% [30 µM] (active) in the experiment on SF-539 CNS; 76.3% [30 µM] in the experiment on UACC-257 melanoma; 80.6% [30 µM] in the experiment on M14 melanoma; 79% [30 µM] in the experiment with HCT-15 colon; 38.2% [30 µM] in the experiment on HT29 colon; 12.8% [30 µM] in the experiment on SNB-75 CNS. Further, the growth was 26.7% [30 µM] in the experiment on SNB-19 CNS; 14.7% [30 µM] in the experiment on U251 CNS; 45.4% [30 µM] with SK-MEL-5 melanoma; 66.6% [30 µM] in the experiment with UACC-62 melanoma; 44.5% [30 µM] with LOX IMVI melanoma; 68.5% [30 µM] with SK-MEL-28 melanoma. Also, the growth in the experiment on SK-MEL-2 melanoma is 91.6% [30 µM].
With `COc1ccc2[nH]c(-c3ccccc3)cc2c1`, the growth in the experiment on K-562 leukemia is 76.5%; with MALME-3M melanoma, 122%; in the experiment on MDA-MB-231 breast, 90%; in the experiment on RXF 393 renal, 100%; in the experiment on SF-268 CNS, 110%; with SF-295 CNS, 105%. Moreover, the growth was 103% in the experiment with SF-539 CNS; 87.5% in the experiment on UACC-257 melanoma; 112% in the experiment with M14 melanoma; 97% with HCT-15 colon; 102% in the experiment with HT29 colon; 88% in the experiment with SNB-75 CNS. The growth is 93.4% in the experiment with SNB-19 CNS; 107% with U251 CNS; 97% in the experiment on SK-MEL-5 melanoma; 84.7% in the experiment with UACC-62 melanoma; 105% in the experiment with LOX IMVI melanoma; 110% in the experiment on SK-MEL-28 melanoma. Besides, the growth with SK-MEL-2 melanoma is 101%.
Regarding `Cc1cc(NC(=O)Nc2cc(Cl)ccc2C)no1`, the growth with K-562 leukemia was 80.8%; in the experiment with MALME-3M melanoma it was 191%; in the experiment with MDA-MB-231 breast it was 100%; with RXF 393 renal, 126%; with SF-268 CNS it was 100%; with SF-295 CNS, 112%. The growth in the experiment on SF-539 CNS is 94.1%; in the experiment on UACC-257 melanoma it was 115%; with M14 melanoma, 109%; in the experiment on HCT-15 colon, 100%; in the experiment on HT29 colon, 106%; in the experiment with SNB-75 CNS, 76.8%. In addition, the growth with SNB-19 CNS was 110%; with U251 CNS it was 108%; with SK-MEL-5 melanoma, 102%; in the experiment with UACC-62 melanoma, 91.1%; in the experiment with LOX IMVI melanoma it was 99.3%; in the experiment with SK-MEL-28 melanoma it was 142%. In addition, the growth with SK-MEL-2 melanoma was 116%.
For the compound `CC(=O)Oc1c(C)c(OC(C)=O)c2c(c1C(C)=O)OC1CC(=O)C(C(C)=O)=C(O)C21C` (configuration not stated), the growth in the experiment with K-562 leukemia is 73.3%; in the experiment on MALME-3M melanoma it was 96.9%; in the experiment with MDA-MB-231 breast, 106%; in the experiment on RXF 393 renal it was 132%; in the experiment with SF-268 CNS, 122%; in the experiment with SF-295 CNS, 92%. For the same compound, the growth in the experiment with SF-539 CNS was 98.6%; in the experiment on UACC-257 melanoma it was 115%; with M14 melanoma, 96%; in the experiment with HCT-15 colon, 94.8%; in the experiment with HT29 colon, 100%; in the experiment on SNB-75 CNS, 94.7%. The growth in the experiment on SNB-19 CNS was 95.4%; in the experiment on U251 CNS it was 91.6%; in the experiment with SK-MEL-5 melanoma it was 95.4%; in the experiment on UACC-62 melanoma it was 95.9%; in the experiment with LOX IMVI melanoma, 86.7%; with SK-MEL-28 melanoma it was 119%. Besides, in the experiment on SK-MEL-2 melanoma, the growth was 107%.
Take `CC(C)c1ccc(C(=O)Nc2sc3c(CN(C)C)c(O)ccc3c2C(N)=O)cc1`: the growth in the experiment on K-562 leukemia is -41.3% (active); with MALME-3M melanoma, 63.9%; in the experiment on MDA-MB-231 breast, 38.5%; in the experiment with RXF 393 renal, 12.2%; in the experiment with SF-268 CNS, 69.3%; with SF-295 CNS, 61.9%. In addition, the growth with SF-539 CNS was 40.8%; with UACC-257 melanoma it was 9.32% (active); with M14 melanoma, 18.5%; with HCT-15 colon, -48.7% (active); in the experiment with HT29 colon it was 2.74% (active); with SNB-75 CNS, 48.5%. For the same compound, the growth in the experiment with SNB-19 CNS was 84.4%; in the experiment on U251 CNS, 34.3%; with SK-MEL-5 melanoma it was 88.3%; with UACC-62 melanoma, 104%; with LOX IMVI melanoma it was -88.3% (active); with SK-MEL-28 melanoma, 84.2%. The growth in the experiment with SK-MEL-2 melanoma is 96.4%.
On to `COc1cc(NC(=O)c2cc3ccccc3cc2O)c(OC)cc1Cl`, for which the growth with K-562 leukemia was -2.3% (active); in the experiment on MALME-3M melanoma it was -23.7% (active); with MDA-MB-231 breast, 18.5%; in the experiment on RXF 393 renal, 20.9%; in the experiment on SF-268 CNS it was 27.3%; with SF-295 CNS it was 8.57% (active). Further, the growth in the experiment with SF-539 CNS is 7.7% (active); in the experiment with UACC-257 melanoma, -22.2% (active); in the experiment on M14 melanoma it was 4.56% (active); in the experiment on HCT-15 colon it was 13.8%; in the experiment with HT29 colon it was 64.8%; in the experiment with SNB-75 CNS, 40.9%. The growth is 16% with SNB-19 CNS; 13.1% with U251 CNS; -41.9% (active) in the experiment on SK-MEL-5 melanoma; 24% with UACC-62 melanoma; 3.45% (active) in the experiment on LOX IMVI melanoma; 43.6% with SK-MEL-28 melanoma. Also, the growth in the experiment with SK-MEL-2 melanoma was -17.2% (active).
